Experimental data reported in PubChem BioAssay (NCATS).
Records with an inconclusive call do not appear. The source made the active and inactive calls. The call rests on the fitted dose curve; in most records, active means well fitted curve in the direction sought with a large enough effect; inconclusive means small, poorly fitted or top-dose-only effect, or another doubt; inactive means no such curve, though single readings can be large; an effect the other way counts as inactive or inconclusive.

Columns and labels:
HEK293T [1] = test: qHTS assay to identify novel small-molecules to repurpose for Merkel cell carcinoma treatment (AID 1296009); details: MCC and control cell lines, CellTiter-Glo viability, 72 h; at 44.8 µM (top of the series) unless noted; further: nearly all actives have a fitted effect of over 60% in size
How it was run: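 Luminescence from CellTiter-Glo, read 10 min after addition at room temperature, reported viability following a 72 hr, 37 degree celsius treatment with NPC or MIPE compounds in titration; values normalized to plate controls.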

C33A = test: Primary qHTS to identify gynecologic anti-cancer compounds using libraries of approved drugs and bioactive compounds (AID 1345084); details: Gynecologic cancer cell panel viability, ATPlite luminescence, 48 h; series mostly up to 57.5 µM; further: nearly all actives have a fitted effect of over 55% in size
How it was run: (§1)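 Five-concentration response, 48 h; readout is ATP-driven luciferase luminescence.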

CAOV3 = test: as above; details: Gynecologic cancer cell panel viability, ATPlite luminescence, 48 h; series mostly up to 57.5 µM
How it was run: as §1

CASKI = test: as above; details: Gynecologic cancer cell panel viability, ATPlite luminescence, 48 h; series mostly up to 57.5 µM
How it was run: as §1

Es-2 = test: as above; details: Gynecologic cancer cell panel viability, ATPlite luminescence, 48 h; series mostly up to 57.5 µM
How it was run: as §1

HeLa = test: as above; details: Gynecologic cancer cell panel viability, ATPlite luminescence, 48 h; series mostly up to 57.5 µM
How it was run: as §1

Hek293T [2] = test: as above; details: Gynecologic cancer cell panel viability, ATPlite luminescence, 48 h, control line for the selectivity index; series mostly up to 57.5 µM
How it was run: as §1

JEG-3 = test: as above; details: Gynecologic cancer cell panel viability, ATPlite luminescence, 48 h; series mostly up to 57.5 µM
How it was run: as §1

OV90 = test: as above; details: Gynecologic cancer cell panel viability, ATPlite luminescence, 48 h; series mostly up to 57.5 µM
How it was run: as §1

PA-1 = test: as above; details: Gynecologic cancer cell panel viability, ATPlite luminescence, 48 h; series mostly up to 57.5 µM
How it was run: as §1

SKOV3 = test: as above; details: Gynecologic cancer cell panel viability, ATPlite luminescence, 48 h; series mostly up to 57.5 µM
How it was run: as §1

Tov112D = test: as above; details: Gynecologic cancer cell panel viability, ATPlite luminescence, 48 h; series mostly up to 57.5 µM
How it was run: as §1

Tov-21-G = test: as above; details: Gynecologic cancer cell panel viability, ATPlite luminescence, 48 h; series mostly up to 57.5 µM
How it was run: as §1

Measured: Potency

COC(=O)CCC1(C)C(C(C)(C)O)C(O)CC2(C)Oc3c(C)c4c(c(OC)c3CC21)C(=O)OC4 (stereo not drawn)
inactive: HEK293T [1] inactive [at 17.4 µM] | C33A | CAOV3 | CASKI | Es-2 | HeLa | Hek293T [2] | JEG-3 | OV90 | PA-1 | SKOV3 | Tov112D

C[C@@H]1[C@H]2[C@H](O[C@@H]3O[C@H](CO)[C@@H](O)[C@H](O)[C@H]3O)OC=C(C(=O)O)[C@H]2C[C@@H]1OC(=O)/C=C/c1ccc(O)cc1
inactive: HEK293T [1] inactive [at 17.4 µM] | C33A | CAOV3 | CASKI | Es-2 | HeLa | Hek293T [2] | JEG-3 | OV90 | PA-1 | Tov-21-G | Tov112D

CC1(C)C=Cc2c(ccc3c2N=C2C(C)(C)[C@@H]4C[C@]56CCCN5C(=O)[C@@]4(C[C@]23O)NC6=O)O1
inactive: HEK293T [1] inactive [at 17.4 µM] | C33A | CAOV3 | CASKI | Es-2 | HeLa | Hek293T [2] | JEG-3 | OV90 | PA-1 | Tov-21-G | Tov112D

CC(O)C1NC(=O)C2CCCN2C1=O (stereo not drawn)
inactive: HEK293T [1] inactive [at 92 µM] | C33A | CAOV3 | CASKI | Es-2 | HeLa | JEG-3 | OV90 | PA-1 | Tov-21-G | Tov112D

C=C[C@H]1[C@H](O[C@@H]2O[C@H](CO)[C@@H](O)[C@H](O)[C@H]2O)OC=C2C(=O)N3Cc4c([nH]c5ccccc5c4=O)[C@@H]3C[C@H]21
inactive: HEK293T [1] inactive [at 17.4 µM] | C33A | CAOV3 | CASKI | Es-2 | HeLa | Hek293T [2] | JEG-3 | OV90 | PA-1 | Tov-21-G | Tov112D

CC1CCC2C(C(=O)O)=CC3(O)CC(C)(C)CC123 (stereo not drawn)
not listed: PA-1
inactive: all other assays above

C[C@@H]1CC[C@]2(C(=O)O)CC[C@]3(C)C(=CCC4[C@@]5(C)C[C@@H](O)[C@@H](O)C(C)(C)C5CC[C@]43C)C2[C@]1(C)O (stereo partly drawn)
inactive: HEK293T [1] inactive [at 17.4 µM] | C33A | CAOV3 | CASKI | Es-2 | HeLa | Hek293T [2] | JEG-3 | OV90 | Tov-21-G | Tov112D

COc1cccc(CNc2ccc(S(=O)(=O)Nc3nc4ccccc4s3)cc2)c1O
not listed: SKOV3
inactive: all other assays above

CSCC1OC(n2cnc3c(N)ncnc32)C(O)C1O (stereo not drawn)
not listed: SKOV3
inactive: all other assays above

O=C1NC(=O)/C(=C/c2cccc(C(F)(F)F)c2)S1
not listed: SKOV3
inactive: all other assays above

C[C@@H]1C(=O)O[C@H](C)[C@H]1C[C@@H](O)[C@](C)(O)[C@H]1CC[C@@]2(O)C3=CC(=O)[C@@H]4C[C@@H](O)[C@@H](O)C[C@]4(C)C3CC[C@]12C (stereo partly drawn)
inactive: HEK293T [1] inactive [at 17.4 µM] | C33A | CAOV3 | CASKI | Es-2 | HeLa | Hek293T [2] | JEG-3 | OV90 | SKOV3 | Tov-21-G | Tov112D

Cn1nccc1-c1ccccc1Oc1ccc(S(=O)(=O)Nc2nccs2)cc1C#N
not listed: OV90 | SKOV3
inactive: all other assays above

C=CC(C)(CC/C=C(\C)C(=O)OC)OC1OC(COC(=O)CC(C)(O)CC(=O)O)C(O)C(O)C1O (stereo not drawn)
inactive: HEK293T [1] inactive [at 17.4 µM] | C33A | CAOV3 | CASKI | Es-2 | HeLa | Hek293T [2] | JEG-3 | OV90 | PA-1 | Tov-21-G | Tov112D

c1ccc2c(Nc3nnc(-c4ccncc4)s3)cccc2c1
not listed: Hek293T [2] | OV90 | SKOV3 | Tov-21-G
inactive: all other assays above

CN(C)C(=O)C(O)C(Cc1ccccc1)NC(=O)c1cc2cc(Cl)ccc2[nH]1 (stereo not drawn)
not listed: Hek293T [2] | Tov-21-G
inactive: all other assays above
